# KB-V1 MDR tox = qHTS assay for MDR1-selective chemotherapeutics: Primary screen using the drug-selected MDR subline cells KB-V1 | KB-V1 MDR cells viability, CellTiter-Glo, 72 h | Potency, µM (doses to about 46.1 µM), hits mostly cytotoxic | hit rate 3.4% among 400,000 | AID 1347076, 2019; also: % is scaled to controls: 0 for no effect and ±100 for the full control effect; nearly all actives have a fitted effect of over 60% in size
#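 qHTS viability screen in drug-selected KB-V1 MDR cells: 72 h compound treatment at 37 degrees C, ATP luminescence end point.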
# SW480 rerep = A quantitative high throughput screen for small molecules that induce DNA re-replication in SW480 colon adenocarcinoma cells | SW480 DNA re-replication, Hoechst DNA content imaging, 48 h | AID 624297, 2012 | hit rate 1.8% among 340,000 | Potency, µM (highest dose often 46.1 µM), without a hit: at the top dose re-replication activation, most hits filed as activators; also: % of control where 0% means no effect; nearly all actives have a fitted effect of over 55% in size
#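 Hoechst fluorescence of nuclei (405 nm excitation, 500-530 nm emission) measured by plate-scanning imager after 48 hr compound exposure at 37 C; re-replication scored as increased number of nuclei with elevated intensity.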
# ELG1 DNA repair = qHTS screen for small molecules that inhibit ELG1-dependent DNA repair in human embryonic kidney (HEK293T) cells expressing luciferase-tagged ELG1 | HEK293T ELG1-luciferase reporter, luminescence, 16 h; DNA damage induced by 5-fluorouridine | Potency, µM (series often up to 46.1 µM), without a hit: at the highest dose activity change, negative = inhibition, actives largely listed as inhibitors | hit rate 2.3% among 330,000; also: % is scaled to controls: 0 for no effect and ±100 for the full control effect; nearly all actives have a fitted effect of over 55% in size
#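 Reporter activity after DNA damage by 5-fluorouridine is monitored. Compound-treated cells incubate 16 hr at 37 °C, then ONE-Glo is added for 30 min before luminescence reading.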
# KB-3-1 cytotox = qHTS assay for MDR1-selective chemotherapeutics: Primary screen using the parental adenocarcinoma cell KB-3-1 | KB-3-1 viability, CellTiter-Glo ATP luminescence, 72 h | Potency, µM (highest dose often 46.1 µM), actives largely listed as cytotoxic | hit rate 1.4% among 400,000 | AID 1347075, 2019; also: % is scaled to controls: 0 for no effect and ±100 for the full control effect; nearly all actives have a fitted effect of over 60% in size
#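 Screening of KB-3-1 cells (DMEM, 10% FBS, phenol-red free) ran from lowest to highest compound concentration; after 72 h at 37 °C viability was read luminescently and curves fitted.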
# MCF10A rereplic = A quantitative high throughput screen for small molecules that induce DNA re-replication in MCF 10a normal breast cells; MCF 10A DNA re-replication, Hoechst nuclear intensity, 48 h; hit rate 2.9% among 350,000; AID 624296, 2012; Potency, µM (doses to about 46.1 µM), inactives show top-dose activity, positive = re-replication, hits mostly activators; also: % of control where 0% means no effect; nearly all actives have a fitted effect of over 50% in size
# * marks the source's active call; other numbers are inactive results; i = inactive; u = inconclusive; x = not tested or not shown; ! = not confirmed by another sample; [ ] = dose if it differs, or a comment. Most compounds without a hit are left out; they make up all but 8.1% or so of the library. Calls follow the shape of the dose curve; as a rule, active = well fitted curve in the direction sought with a large enough effect; inconclusive = small, poorly fitted or top-dose-only effect, or another doubt; inactive = no such curve, though single readings can be large; an effect the other way counts as inactive or inconclusive. Potency is read from the fitted curve at half-maximal effect.
SMILES,KB-V1 MDR tox,SW480 rerep,ELG1 DNA repair,KB-3-1 cytotox,MCF10A rereplic
COc1ccc(NC(=O)C23CC4CC(C2)CC(n2cnc(Br)n2)(C4)C3)cc1Cl,9.2µM*,-2%,u,i,7%
O=C(Nc1ccc(Cl)cc1)NC1CCCCC1,i,-1%[9.22 µM],u,i,0%
CCC(=O)NC(c1ccc(C)cc1)c1cc(Cl)c2cccnc2c1O (stereo unspecified),u,u,3.7µM*,u,-13%
COc1cc2c(cc1NC(=O)CSc1nnc(Cc3cccs3)n1Cc1ccco1)oc1ccccc12,i,u,23µM*,i,u
CN1CCN(c2ccc(NC(=S)NC(=O)c3cccc4c(Cl)cccc34)cc2)CC1,i,21µM*,1%,i,u
Cc1cccc(Nc2nnc(SCC(O)=C(C#N)c3nc4ccccc4[nH]3)s2)c1,i,25%,x,i,15µM*
C=CCNc1nc(N2CCCC2)nc2ccccc12,i,-3%,-24%,u,1%
CC(=O)c1c(C)oc2c1C(=O)c1ccccc1C2=O,6.5µM*,7.3µM*,12µM*,u,22%
CCN(CC)C1CCN(C(=O)c2ccc(OC3CCN(C(=O)CCOC)CC3)cc2)C1 (stereo unspecified),i,x,x,u,x
COc1ccc(-c2c[n+](CC(=O)c3cccs3)c3n2CCC3)cc1,i,-9%,23µM*,u,1%
CCN(CC)C(=O)Cn1c(SCC(=O)Nc2ccc(F)cc2)nc2ccccc21,i,x,x,i,x
c1ccc(NCc2nc3ccccc3n2CCOc2ccccc2)cc1,u,x,u,i,3%
O=C(C1CC(=O)N(C2CCCC2)C1)N1CCC(Cc2ccccc2)CC1 (stereo unspecified),13µM*,5%,0%,i,0%
C=C1NN(C)C(=O)N1c1ccc(OC)cc1,i,x,x,i,x
CCOC(=O)c1ccc(N2C(=O)c3n[nH]c(-c4cccs4)c3C2c2ccc(OC)cc2OC)cc1 (stereo unspecified),26µM*,x,x,u,x
CCCSCCCNC(=O)C1CCCN(C(=O)c2cnn(-c3ccccc3)c2-n2cccc2)C1 (stereo unspecified),i,x,x,i,x
Cc1ccc(NC(=O)Cn2cnc3sc(C)c(S(=O)(=O)N4CCN(c5ncccn5)CC4)c3c2=O)cc1F,u,x,x,i,x
O=c1oc(C2(O)CCCCC2)cc2ccc(-c3ccc4[nH]ccc4c3)cc12,u,23%,u,0.82µM*,u
Cc1ccc(-n2c3nc(=O)n(C)c(=O)c-3cc3ccccc32)c(C)c1,i,x,x,i,x
CC1=C(C(=O)OC2CCCCCCC2)C(c2cc3c(cc2Br)OCO3)CC(=O)N1 (stereo unspecified),i,u,8%,u,5.8µM*
N#Cc1c(-c2ccncc2)cc(-c2ccc(F)cc2)nc1N,i,1%,10%,i,-1%
COc1ccc(-c2c/c(=N\c3nc(-c4ccccc4)c(C)s3)c3ccccc3o2)cc1O,5.8µM*,u,u,5.2µM*,u
CCN(CC)CCP(=O)(c1ccccc1)c1ccccc1,i,u,13%,i,9.2µM*
CCOC(=O)Cc1csc(NC(=O)COc2ccccc2)n1,i,7%,-1%,i,11%
COc1ccc(COc2cc(-c3cccc(OC)c3)nc3ccc(NC(=O)c4ccc(N(C)C)cc4)cc23)cc1,i,9.2µM*,u,4.6µM*,5.8µM*
SMILES,KB-V1 MDR tox,SW480 rerep,ELG1 DNA repair,KB-3-1 cytotox,MCF10A rereplic
CCCn1nc(C(=O)NNC(=O)c2cccc(S(=O)(=O)NC(C)C)c2)c2ccccc2c1=O,i,-23%,u,i,4%
COCCCNc1nc2nonc2nc1NCCSC,i,-17%,23µM*,i,-3%
CCc1noc(C)c1C(=O)OCC(=O)N1CCc2ccccc21,i,-1%,u,i,0%
COc1ccc(N(C)S(=O)(=O)c2cccc(C(=O)OCC(=O)c3c(N)n(C)c(=O)n(C)c3=O)c2)cc1,x,2%,18µM*,x,4%
COc1cc(C)ccc1OCCSc1nc2ccc(NC(=O)c3ccccc3F)cc2s1,i,x,x,i,x
CCn1c(SCC(=O)Nc2cccc(S(=O)(=O)N(C)c3ccccc3)c2)nnc1C1CC1,21µM*,3%,-6%,i,12%
Cc1nc2ccccn2c1C(=O)/C=C/c1cccc([N+](=O)[O-])c1,u,4.1µM*,u,2.6µM*,u
C[N+]1(CC(=O)c2ccc(Cl)c(Cl)c2)CCOCC1,i,x,x,i,x
COc1ccc(CS(=O)(=O)CC(C)(O)c2ccccc2Cl)cc1 (stereo unspecified),i,-7%,14%,i,2%
Cc1cc(C(=O)N2CCN(c3ccc([N+](=O)[O-])cc3)CC2)c(C)o1,i,4.1µM*,-14%,i,3.7µM*
Cc1ccc(C(=O)NCC(=O)NCCSc2ccc(Br)cc2)cc1,u,-1%,1%,i,1%
CCOC(=O)c1ccc(NC(=O)CCNC(=O)c2ccc([N+](=O)[O-])cc2)cc1,15µM*,-5%,-6%,i,6%
COc1cc2ccccc2cc1C(=O)N1CCN(C(C)=O)CC1,i,u,-15%,i,-1%
CCC(C)c1ccc(OCC(=O)Nc2cccc(-c3nc4ncccc4o3)c2)cc1 (stereo unspecified),i,x,x,i,x
COc1ccccc1C(=O)N1CCC(C(=O)c2ccc(F)cc2)CC1,9.2µM*,1%,-26%,i,0%
Cc1cccc(N2CCN(C(=O)C3CCCN(S(=O)(=O)c4ccc5c(c4)oc(=O)n5C)C3)CC2)c1C (stereo unspecified),i,x,x,7.3µM*,x
Cc1ccc(CNCc2ccccc2)s1,i,x,x,i,x
O=C(CCCc1nc(-c2ccc(Cl)cc2)no1)NCC1CCCO1 (stereo unspecified),13µM*,-17%,-19%,10µM*,16%
CN(C1CCCCC1)S(=O)(=O)c1ccc(S(=O)(=O)N2CCCC2)cc1,u,1%,-7%,i,-2%
Cc1ccc(C(=O)Nc2cccc(C(=O)OCc3cc(=O)n4nc(C5CC5)sc4n3)c2)cc1,i,x,x,i,x
CCn1nnnc1Sc1nc(C)nc2scc(-c3ccccc3)c12,i,x,x,13µM*,x
CN(C(=O)COC(=O)c1ccccc1C(=O)c1ccccc1)c1ccccc1,21µM*,5%,12%,i,4%
C(#Cc1ccccc1)CN1CCCCC1,i,-8%,6%,i,-4%

# From PubChem BioAssay
